Assay [1] concerns TRPC4 beta (transient receptor potential cation channel C4), mouse. The experiment in a line: TRPC4 cation channel opening, retest – cell-based, Fluo4 calcium, HEK293 TRPC4beta/mu-opioid, duplicates, 10 µM, confirmation (AID 2426;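 active means fluorescence ratio normalized to control raised more than 50% in primary screen plus both repeat runs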;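 further: percent rise of integrated ratio over buffer wells lacking compound which define 0%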). The settings on record: Fluo4 calcium fluorescence, at 10 µM; active compounds read high.
In assay [2] the test system is transient receptor potential cation channel C4 beta (TRPC4), mouse. Briefly: TRPC4 cation channel opening, second retest – cell-based, second round, Fluo4, HEK293 TRPC4beta/mu-opioid, 1 µM, confirmation (AID 2461;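 active means primary screen active and over 50% activation in each of two duplicate runs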). The settings on record: Fluo4 calcium fluorescence, at 1 µM; active compounds read high.
The test system of assay [3] is TRPC4 (transient receptor potential cation channel C4 beta), mouse. The experiment in a line: potentiation of DAMGO EC20 TRPC4 response – cell-based, second round, Fluo-4, HEK293 TRPC4beta/mu-opioid, 1 µM, confirmation (AID 2554;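 active means primary screen hit whose fluorescence ratio, in both repeats, exceeds the weak agonist control mean by 3 SD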). The settings on record: DAMGO EC20, Fluo-4 calcium flux, at 1 µM; active compounds read high. (In general: A change in cytosolic calcium serves as a functional read-out for many receptors and channels.)

Assay [4] concerns TRPC4 beta (transient receptor potential cation channel C4), mouse. The experiment in a line: potentiation of DAMGO EC20 TRPC4 response – cell-based, Fluo-4, HEK293 TRPC4beta/mu-opioid, confirmation (AID 2555;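 active means primary screen hit whose calcium fluorescence ratio, in both repeats, exceeds the weak agonist control mean by 3 SD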). The settings on record: DAMGO EC20, Fluo-4 calcium flux, at 10 µM; active compounds read high.
The target in assay [5] is Short transient receptor potential channel 4 (Mus musculus) (UniProt Q9QUQ5). The experiment in a line: blockers of DAMGO-evoked TRPC4 calcium flux – cell-based, Fluo4, HEK293 TRPC4beta/mu-opioid, confirmation (AID 2636;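 active means calcium signal cut by more than 3 SD below the full-agonist control yet still positive, in both repeats and the earlier primary screen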). Conditions: at 10 µM; active compounds read high.
Assay [6] has the same target. Briefly: blockers of DAMGO-evoked TRPC4 calcium flux – cell-based, second round, Fluo4, HEK293 TRPC4beta/mu-opioid, 1 µM, confirmation (AID 2637;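 active means calcium signal ratio cut to more than 3 SD under the fully stimulated control mean yet still positive, in both repeats and the primary screen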). The settings on record: at 1 µM; active compounds read high.
For assay [7] the target is unchanged. Briefly: block of DAMGO-driven TRPC4 calcium entry – cell-based, HEK293 TRPC4/mu-opioid, Fluo-4 calcium, dose response (AID 434942;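 active means primary screen inhibitor hit that blocks the TRPC4 channel at some tested dose, yielding a dose curve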).
The target of assay [8] is Short transient receptor potential channel 6 (Mus musculus) (UniProt Q61143). Briefly: TRPC6 blockade by TRPC4 inhibitor hits – cell-based, HEK293, membrane potential dye, duplicate, selectivity assay for TRPC4 inhibitor project, confirmation (AID 434948;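 active means active in primary screen and both duplicates, each dropping signal beyond three positive-control SD with fluorescence still positive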). The settings on record: HEK293 TRPC6, membrane potential dye fluorescence, at 10 µM, stimulated with maximal-effect acetylcholine; active compounds read high.

Assay [9] shares this target. Briefly: TRPC6 opening by TRPC4 activator hits – cell-based, HEK293, membrane potential dye, duplicate, selectivity assay for TRPC4 activator project, confirmation (AID 434950;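 active means membrane potential signal rise above negative control mean plus 3 SD in both duplicates, also active in the earlier TRPC4 screen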;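 on activation: 0% = buffer only wells and 100% = acetylcholine maximal-effect wells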). The settings on record: HEK293 TRPC6, membrane potential fluorescence, at 10 µM; activation: active compounds read high; outcome: activation.
The target is the same in assay [10]. The experiment in a line: positive modulators of mouse TRPC6 channel – HEK293 cells, membrane potential dye, duplicate, selectivity assay for TRPC4 potentiator project, confirmation (AID 434952;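 active means compound raising the membrane signal above positive-control mean plus 3 SD in both repeats, and a primary screen hit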). The settings on record: HEK293 TRPC6, membrane potential dye fluorescence, at 10 µM, maximal acetylcholine added after compound; active compounds read high.
Assay [11] concerns the target Short transient receptor potential channel 4 (Mus musculus) (UniProt Q9QUQ5). The experiment in a line: calcium flux activators in TRPC4/5HT1a cells, counter-screen for TRPC4 activator project, cell-based, second counter screen, HEK293 TRPC4/5HT1a, Fluo-4 (AID 434977;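 active means calcium signal rise above buffer-control mean plus 5 SD in both duplicates, and also a hit in the primary screen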;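 further: plate controls were assay buffer for no effect and maximal serotonin response for full effect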). The settings on record: Fluo-4 calcium flux, at 10 µM; active compounds read high.
Assay [12] can be described thus: serotonin-gated TRPC4 signal block – cell-based, second counter screen, HEK293 TRPC4/5HT1a, Fluo-4, counter-screen for TRPC4 inhibitor project, confirmation (AID 434978;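 active means primary screen active whose calcium signal fell more than 3 SD beyond the full-serotonin control mean in both duplicate plates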;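 on outcome: serotonin given first at submaximal then at maximal dose after compound preincubation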). Conditions: Fluo-4 calcium flux, at 10 µM, serotonin added to trigger calcium flux; active compounds read high.
For assay [13], the system named is TRPC4 (mouse), co-expressed with 5HT1a in HEK293. The experiment in a line: enhancement of serotonin-evoked TRPC4 response – cell-based, second counter screen, HEK293 TRPC4/5HT1a, Fluo-4, counter-screen for TRPC4 potentiator project, confirmation (AID 434979;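 active means signal rise over 3 SD above mean of control wells given weak agonist, in both repeats and first screen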). The settings on record: Fluo-4 calcium flux, at 10 µM, serotonin added at its EC20 dose; active compounds read high. In general terms: Counterscreens check selectivity or assay interference.

Assay [14] in a line: nonspecific calcium rise without TRPC4 – cell-based, HEK293 mu-opioid receptor line, counter-screen for TRPC4 activator project, confirmation (AID 449723;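 active means hit in primary screen, with calcium signal over 5 SD above buffer well mean in both duplicates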;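 further: counter screen cells carry the mu-opioid receptor alone and lack TRPC4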). Conditions: HEK293 mu-opioid cells, Fluo-4 calcium fluorescence, at 10 µM; active compounds read high.
A short description of assay [15]: nonspecific potentiation of DAMGO calcium response – cell-based, HEK293 mu-opioid receptor line, counter-screen for TRPC4 allosteric potentiator project, confirmation (AID 449724;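 active means calcium signal rise more than 3 SD above the low-dose agonist control mean, in both duplicate plates and the primary screen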). The settings on record: HEK293 mu-opioid receptor cells, Fluo-4 calcium flux, at 10 µM, compound added before EC20 DAMGO stimulus; active compounds read high.
Assay [16] addresses Short transient receptor potential channel 4 (Mus musculus) (UniProt Q9QUQ5). Briefly: DAMGO-gated TRPC4 membrane potential modulation – cell-based, second specificity screen, HEK293 TRPC4/mu-opioid, selectivity assay for TRPC6 inhibitor project, confirmation (AID 2776;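 active means compounds whose fluorescence signal differed from control wells by over 3 SD, either direction, in both duplicate plates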). The settings on record: HEK293 TRPC4/MOR, membrane potential dye fluorescence, at 10 µM, channel activated by saturating DAMGO dose; active compounds read high.

Assay [17] concerns transient receptor potential cation channel C4 (TRPC4), mouse. Briefly: membrane potential change in TRPC4 cells – cell-based, HEK293 TRPC4/mu-opioid, membrane potential dye, selectivity assay for TRPC6 inhibitor project, confirmation (AID 2777;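 active means rise or fall in signal beyond 3 SD of buffer-only wells in both replicate plates, either sign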;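 further: integrated kinetic ratio of fluorescence range over baseline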). Conditions: membrane potential fluorescence, at 10 µM.
Assay [18] in a line: parental HEK293 depolarization signal interference – cell-based, second counter screen, counter-screen for TRPC6 inhibitor project, confirmation (AID 2779;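 active means membrane potential signal moving either way by over 3 SD of the maximum-effect control, in both duplicate plates, meaning non-specific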). Conditions: parental HEK293 membrane potential dye fluorescence; at 10 µM; maximal acetylcholine challenge after compound addition.
Assay [19] can be described thus: nonspecific voltage dye signal in HEK293 – cell-based, parental HEK293, counter-screen for TRPC6 inhibitor project, confirmation (AID 2780;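 active means membrane potential signal shifting up or down by more than 3 SD of buffer-only wells, on both duplicate plates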;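 on membrane potential signal change: plate controls were buffer EC0 wells for no effect and acetylcholine ECmax wells for full effect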). Conditions: parental HEK293 membrane potential dye fluorescence; at 10 µM.
For assay [20], the target named is Short transient receptor potential channel 6 (Mus musculus) (UniProt Q61143). The experiment in a line: blockers of TRPC6 cation channel activity – HEK293 cells, membrane potential dye, duplicate, confirmation (AID 488960).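 On inhibition: integrated fluorescence ratio of peak minus minimum over baseline after agonist.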 Conditions: ACh-evoked depolarization, at 10 µM; active compounds read high.
Assay [21] has the same target. The experiment in a line: mouse TRPC6 channel activators, confirmation, HEK293 cells, membrane potential dye, duplicate (AID 488961;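 active means ratio signal rise beyond 5 SD above unstimulated control wells' mean, seen in both duplicate runs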). Conditions: HEK293-TRPC6 membrane potential dye fluorescence, FDSS, at 10 µM; active compounds read high.
Assay [22] can be described thus: nonspecific voltage dye response without TRPC6 – cell-based, parental HEK293, counter-screen for TRPC6 modulator project, confirmation (AID 488924;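 active means membrane potential signal moves up or down beyond 5 SD from buffer-only wells, on both duplicate plates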). Conditions: parental HEK293, membrane potential dye fluorescence; at 10 µM.
A short description of assay [23]: membrane potential response modulators in host HEK293 cells – cell-based, second counter-screen, parental HEK293, membrane potential dye, counter-screen for TRPC6 modulator project, confirmation (AID 488926;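 active means membrane potential signal drops by more than 5 SD from the mean control signal, in both duplicate plates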). The settings on record: parental HEK293, membrane potential dye fluorescence, at 10 µM, after compound, maximal acetylcholine stimulation; active compounds read high.

Assay [24] concerns Transient receptor potential cation channel subfamily C member 4 (mouse). The experiment in a line: off-target membrane potential effects via mouse TRPC4 – cell-based, HEK293 TRPC4/mu-opioid, membrane potential dye, selectivity assay for TRPC6 modulator project, confirmation (AID 488927;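 active means membrane potential signal moved up or down beyond 5 SD of buffer control wells, in both duplicate plates, actives on both sides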;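 on percent change from control (negative = decrease, positive = increase): plate controls were assay buffer wells for no effect and DAMGO maximal-effect wells for full effect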). Conditions: membrane potential fluorescence, at 10 µM.
Assay [25] deals with TRPC4 (transient receptor potential cation channel C4), mouse. Briefly: DAMGO-evoked mouse TRPC4 response blockade – cell-based, second screen, HEK293 TRPC4/mu-opioid, membrane potential dye, selectivity assay for TRPC6 modulator project, confirmation (AID 488928;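 active means drop in membrane potential signal beyond 5 SD of the control wells in both duplicate plates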;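 further: TRPC4 counter screen for TRPC6 hits run under conditions tuned for TRPC6 not TRPC4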). The settings on record: membrane potential dye fluorescence, at 10 µM, stimulated with maximal-effect DAMGO; active compounds read high.

Unmarked numbers belong to inactive results. For some of these results: Measured potencies and affinities stand elsewhere. Some of the results follow. Active and inactive are the calls of the source.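 How the source made its calls, unless noted: active means fluorescence ratio falls more than 5 SD below the full-stimulation control mean, in both duplicate runs; inactive means the rest.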

By inhibition is commonly meant the change of the read-out against control, counted positive when it falls.

Chain of Short transient receptor potential channel 6 (Mus musculus) (Q61143 whole entry, looked up): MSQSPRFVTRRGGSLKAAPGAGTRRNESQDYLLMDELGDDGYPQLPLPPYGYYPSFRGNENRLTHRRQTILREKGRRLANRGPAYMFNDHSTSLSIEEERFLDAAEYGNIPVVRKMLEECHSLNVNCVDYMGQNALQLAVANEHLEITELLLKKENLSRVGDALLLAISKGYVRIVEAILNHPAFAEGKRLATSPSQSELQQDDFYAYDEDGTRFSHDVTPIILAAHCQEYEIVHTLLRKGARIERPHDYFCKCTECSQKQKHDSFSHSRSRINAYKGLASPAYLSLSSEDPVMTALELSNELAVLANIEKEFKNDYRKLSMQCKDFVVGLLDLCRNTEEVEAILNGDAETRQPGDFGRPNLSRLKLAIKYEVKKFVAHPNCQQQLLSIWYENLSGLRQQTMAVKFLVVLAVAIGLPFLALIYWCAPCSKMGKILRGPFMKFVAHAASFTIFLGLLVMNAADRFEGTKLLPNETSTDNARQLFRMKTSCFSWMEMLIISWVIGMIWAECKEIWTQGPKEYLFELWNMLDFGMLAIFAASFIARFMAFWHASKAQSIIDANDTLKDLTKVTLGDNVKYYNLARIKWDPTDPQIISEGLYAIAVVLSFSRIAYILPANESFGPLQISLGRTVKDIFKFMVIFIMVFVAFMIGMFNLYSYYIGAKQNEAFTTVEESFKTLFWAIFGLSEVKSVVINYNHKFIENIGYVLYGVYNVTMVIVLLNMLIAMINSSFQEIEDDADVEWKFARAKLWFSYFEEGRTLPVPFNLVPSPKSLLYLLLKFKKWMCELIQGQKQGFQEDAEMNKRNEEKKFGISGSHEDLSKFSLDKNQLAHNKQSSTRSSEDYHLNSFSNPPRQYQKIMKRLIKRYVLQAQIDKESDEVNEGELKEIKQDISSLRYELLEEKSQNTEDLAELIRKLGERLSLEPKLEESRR
Chain of Short transient receptor potential channel 4 (Mus musculus) (Q9QUQ5 whole entry, looked up): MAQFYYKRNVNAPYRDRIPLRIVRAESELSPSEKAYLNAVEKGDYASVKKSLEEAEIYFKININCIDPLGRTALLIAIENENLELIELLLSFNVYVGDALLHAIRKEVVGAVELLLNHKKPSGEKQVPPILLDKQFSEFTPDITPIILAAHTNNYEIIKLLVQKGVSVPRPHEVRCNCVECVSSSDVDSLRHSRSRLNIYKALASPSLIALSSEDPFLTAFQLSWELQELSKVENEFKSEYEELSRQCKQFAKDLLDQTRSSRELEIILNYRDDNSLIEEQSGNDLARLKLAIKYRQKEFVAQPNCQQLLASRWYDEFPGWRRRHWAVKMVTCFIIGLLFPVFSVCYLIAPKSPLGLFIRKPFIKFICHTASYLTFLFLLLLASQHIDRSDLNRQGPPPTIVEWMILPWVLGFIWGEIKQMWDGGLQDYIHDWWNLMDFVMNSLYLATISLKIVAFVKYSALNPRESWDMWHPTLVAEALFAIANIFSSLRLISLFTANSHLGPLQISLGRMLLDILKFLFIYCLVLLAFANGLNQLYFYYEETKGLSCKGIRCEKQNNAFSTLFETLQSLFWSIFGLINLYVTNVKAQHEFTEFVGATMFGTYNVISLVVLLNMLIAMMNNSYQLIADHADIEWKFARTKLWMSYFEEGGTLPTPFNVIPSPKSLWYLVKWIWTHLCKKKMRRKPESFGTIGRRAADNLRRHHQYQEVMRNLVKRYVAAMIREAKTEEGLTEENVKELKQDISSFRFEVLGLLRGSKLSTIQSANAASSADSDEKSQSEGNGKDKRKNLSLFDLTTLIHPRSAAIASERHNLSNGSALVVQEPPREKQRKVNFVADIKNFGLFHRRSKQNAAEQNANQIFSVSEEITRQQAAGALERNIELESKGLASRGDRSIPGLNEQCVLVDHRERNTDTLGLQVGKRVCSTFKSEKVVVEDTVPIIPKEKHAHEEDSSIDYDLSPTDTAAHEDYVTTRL

As to `Cn1c(O)c(/C=N/NC(=O)c2cc3ccccc3cc2O)c2ccccc21`, the activation in assay [1] was 81% (active); in assay [9] it was 524% (active); in assay [11] it was 59.2% (active); in [14] it was 82.4% (active); in assay [15] it was 879% (active). Further, the outcome in [2], in [3], in assay [5], in assay [6], in assay [7] and in assay [8] was inactive. In [12], the outcome was inactive. Besides, the potentiation in [4] is 27% (active); in assay [13], 17.8% (active). Moreover, the potentiation, percent of control in [10] is 238% (active).
`CC1Cc2ccccc2N1C(=O)CSc1nc2c(c(=O)n(C)c(=O)n2C)n1Cc1ccccc1` (stereo unspecified): the activation in [1] is 320% (active); in assay [9], 37.5% (active); in [11], 85.8% (active). In addition, the result in [2], in assay [4], in [6], in [8], in [10] and in assay [14] was inactive. The result in assay [15] was inactive. Moreover, the potentiation is 65% (active) in assay [3] and 18.8% (active) in assay [13]. Besides, the inhibition in assay [5] is 83% (active); in [12], 11.2% (active).
Consider `OCCC1CN(Cc2ccc3nsnc3c2)CCN1C1CCCC1` (stereo unspecified), for which the result in assay [16], in assay [17], in assay [18], in assay [19], in assay [20] and in [21] was inactive.
On to `O=C(NNS(=O)(=O)c1ccc(Cl)cc1)C1CCN(Cc2ccccc2)CC1`, for which the outcome in assay [16], in assay [17] and in [21] was inactive. Further, in assay [18], the signal change vs control is -4% (active). Besides, the membrane potential signal change in [19] was 0.15% (active). In [20], the inhibition was 77.8% (active).
On to `C=C(C)c1cccc(C(C)(C)NC(=O)NCCN(CC)CC)c1`, for which the call in [16], in assay [18] and in [21] was inactive. Also, the activity change, negative = inhibition in [17] is 1.45% (active). In addition, in [19], the membrane potential signal change was 0.09% (active). Further, the inhibition in assay [20] was 54.4% (active).
With `CN(C)CCOC(=O)C(c1ccccc1)C1(O)CCCC1` (stereo unspecified), the compound was called inactive in assay [16], in assay [17] and in assay [21]. In addition, the signal change vs control in assay [18] is -39.5% (active). For the same compound, the membrane potential signal change in assay [19] was 0.13% (active). Further, the inhibition in assay [20] is 90.5% (active).
For `CCCCNc1nc2ccccc2[nH]1`, the outcome in assay [8], in assay [9] and in assay [10] was inactive.
Regarding `CC1CC(C)CN(C/C=C/c2ccccc2[N+](=O)[O-])C1` (stereo unspecified), the compound was classed as inactive in assay [16], in assay [20] and in [21]. Further, the activity change, negative = inhibition in [17] was 4.24% (active). Besides, the signal change vs control in assay [18] was 266% (active). For the same compound, the membrane potential signal change in assay [19] was 0.38% (active).
In the case of `Cc1cccc(-[n+]2c(-c3cccc(Br)c3)[nH]c3nc4ccccc4nc32)c1`, the result in assay [22], in [23], in assay [24], in assay [20] and in assay [21] was inactive. Besides, the inhibition in [25] was 51% (active).
`CCCCN(CCCC)CC(O)Cn1c2ccccc2c(=O)c2ccccc21` (stereo unspecified): the outcome in assay [22], in [23] and in assay [24] was inactive. Moreover, the inhibition in assay [25] was 85.5% (active); in [20], 69% (active).
In the case of `CCN(CC)S(=O)(=O)c1ccc(N2CC(C(=O)NCc3cccnc3)CC2=O)cc1` (stereo unspecified), the outcome in assay [22], in assay [23], in [24], in [25], in [20] and in assay [21] was inactive.
Consider `CCN1CCN(c2nc(Nc3cc(OC)ccc3OC)nc(Nc3cc(OC)ccc3OC)n2)CC1`, for which the result in assay [22], in assay [23], in [24], in [20] and in [21] was inactive. Moreover, the inhibition in [25] is 55.5% (active).
Regarding `CN(C)c1cc(N)c2ccccc2n1` (tested in a mixture with another compound), the membrane potential signal change in [22] was -230% (active). Also, the outcome in assay [23] and in assay [21] was inactive. Also, the percent change from control (negative = decrease, positive = increase) in [24] is -40.5% (active). The inhibition in assay [25] is 82% (active); in [20], 69.5% (active).

The values are drawn from PubChem BioAssay.
